# Source: PubChem
# A selection: hits, their analogues and other compounds. The true share with any hit is near 3.5%.
# BoNT-F LC inh: BoNT F light chain protease inhibition; hit rate 0.22% among 360,000; AID 588497; inhibition, % at 10 µM; Multiplex microsphere protease cleavage assay, flow cytometry; in the data active = inhibition above about 35%, passing the limit was not always enough; inconclusive = no clear call, values can overlap the other calls
# 3CLpro inhibitor: SARS-CoV 3CLpro protease inhibition. P0C6X7. recombinant SARS-CoV 3CLpro, quenched FRET peptide cleavage. inhibition, % at 6 µM. hit rate 0.14% among 290,000. AID 1706; in the data active = inhibition above about 12%
# BoNT A protease: BoNT A light chain protease inhibition. inhibition, % at 10 µM. AID 588499. multiplex microsphere protease substrate cleavage, flow cytometry. hit rate 0.17% among 360,000
# Anthrax LF inh2: blocks Bacillus anthracis lethal factor protease; P15917; multiplex microsphere protease cleavage assay, LF; inhibition, % at 10 µM; hit rate 0.12% among 360,000; AID 588501
# Target sequence (P15917 whole entry, looked up): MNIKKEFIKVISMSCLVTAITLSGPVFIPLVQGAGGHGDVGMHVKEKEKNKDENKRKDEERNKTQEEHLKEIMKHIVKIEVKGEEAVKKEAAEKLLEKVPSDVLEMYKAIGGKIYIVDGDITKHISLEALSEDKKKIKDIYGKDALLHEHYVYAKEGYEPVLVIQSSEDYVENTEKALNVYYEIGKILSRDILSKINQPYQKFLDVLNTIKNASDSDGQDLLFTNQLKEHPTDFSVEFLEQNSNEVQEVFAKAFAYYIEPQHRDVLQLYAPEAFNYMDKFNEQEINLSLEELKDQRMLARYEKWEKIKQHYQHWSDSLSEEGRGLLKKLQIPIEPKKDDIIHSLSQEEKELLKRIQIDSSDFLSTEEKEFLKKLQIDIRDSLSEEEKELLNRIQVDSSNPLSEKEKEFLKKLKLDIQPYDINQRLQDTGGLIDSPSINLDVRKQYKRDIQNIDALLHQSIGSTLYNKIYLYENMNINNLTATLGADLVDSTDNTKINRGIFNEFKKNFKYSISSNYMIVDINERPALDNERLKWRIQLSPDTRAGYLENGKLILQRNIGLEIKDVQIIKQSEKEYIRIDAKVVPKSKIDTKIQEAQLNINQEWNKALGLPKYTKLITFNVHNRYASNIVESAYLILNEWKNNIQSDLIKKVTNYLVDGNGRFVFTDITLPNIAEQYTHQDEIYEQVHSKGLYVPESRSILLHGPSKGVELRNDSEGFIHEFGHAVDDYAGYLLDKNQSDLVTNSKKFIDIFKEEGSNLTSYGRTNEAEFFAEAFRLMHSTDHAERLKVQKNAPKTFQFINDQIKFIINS
# Bead autofluor: counter-screen for toxin protease inhibitors: compound fluorescence | compound autofluorescence counterscreen, microsphere flow cytometry; hits give high values | fluorescence intensity (no concentration beside the values) | hit rate 3.1% among 360,000 | AID 624483; in the data active = fluorescence intensity above about 16000; inconclusive = no clear call, values can overlap the other calls
# Hits are given with their value; 0 = inactive; ? = inconclusive; - = no result given. Rule as the data show it, unless noted: active = inhibition above about 30%; inconclusive = no clear call, values can overlap the other calls; inactive = below that.
SMILES,BoNT-F LC inh,3CLpro inhibitor,BoNT A protease,Anthrax LF inh2,Bead autofluor
O=C1CCCc2c1cc(-c1ccccc1)n2-c1ccc(O)cc1,0,0,0,0,0
CC(C)(O)P(C)(=O)c1ccccc1 (centres undefined),0,0,0,0,0
CC1=Nc2cc([N+](=O)[O-])ccc2NC(C)(C)C1,0,0,0,0,0
Cc1cn(C(=O)c2ccccc2)c(=S)n1-c1ccc(Br)cc1,0,0,0,0,0
COc1ccc2[nH]c3c(=O)n(CCN4CCOCC4)cnc3c2c1,0,0,0,0,0
COC(=O)c1ccccc1NC(=O)Cn1c(-c2nonc2N)nc2ccccc21,0,0,0,0,20173
O=C(O)CCCN1C(=O)/C(=C\c2ccc(-c3nc4ccccc4s3)o2)SC1=S,0,0,41,0,0
COc1ccc(-c2cc(C(F)F)n3ncc(C(=O)N4CCN5CCCC5C4)c3n2)cc1 (centres undefined),0,0,0,0,17221
Cc1cc(C)n(CC(O)COc2ccc3ccccc3c2)n1 (centres undefined),0,0,0,0,0
CCC(=O)N1CCN(c2ccc(Cl)cc2NC(=O)c2ccc(Br)o2)CC1,0,0,0,0,22198
O=C(c1ccoc1)N1CCN(c2cc(-c3ccncc3)nc3cc(-c4cccc(Cl)c4)nn23)CC1,0,-,0,0,0
Cc1nn(C)c(C)c1S(=O)(=O)NC1CCCC1,0,0,0,0,0
CCOC(=O)C(C)Sc1ncc(OC)c(=O)[nH]1 (centres undefined),0,0,0,0,0
COc1ccc2c(c1)CC(C)C/C2=N\NC(=O)c1ccco1 (centres undefined),0,0,0,0,0
Cc1ccc(C(=O)CSc2nnc(-c3c[nH]c4ccccc34)o2)cc1,0,0,?,0,19814
O=S(=O)(Nc1ccccc1N1CCCCC1)c1ccc(F)cc1,?,0,0,0,0
CCOc1ccccc1C(=O)Nc1cnn(Cc2ccc(F)cc2)c1,0,0,0,0,0
COc1ccc(OCC(O)CNC(=O)c2ccc(Br)cc2)cc1 (centres undefined),0,0,0,0,21623
CC(=O)/C=C1/SC(CC(=O)O)C(=O)N1c1ccccc1 (centres undefined),0,0,0,0,17699
Cc1cccc(NC(=O)C2CCN(S(=O)(=O)c3cccs3)CC2)n1,0,0,?,0,17032
COc1ccc(NC(=O)C23CC4CC(C2)CC(n2cnc(Br)n2)(C4)C3)cc1Cl,0,0,0,0,16232
COc1ccc(N2CCN(C(c3cccs3)C(C)NS(=O)(=O)c3ccccc3)CC2)cc1 (centres undefined),0,0,0,0,16688
Cc1c(Cl)cccc1Nc1nc(N)nc(CSc2ncccn2)n1,0,0,0,0,20532
COc1cccc(C(C)=NNc2ccc([N+](=O)[O-])cc2[N+](=O)[O-])c1OC,0,-,0,0,0
COc1ccc(F)cc1S(=O)(=O)N1CCN(c2ccccn2)CC1,?,0,0,0,0
SMILES,BoNT-F LC inh,3CLpro inhibitor,BoNT A protease,Anthrax LF inh2,Bead autofluor
O=C1CC(c2ccc(F)cc2)Sc2ccccc2N1 (centres undefined),?,0,?,?,?
COC(=O)c1ccc(OCCCCN2CC(C)OC(C)C2)cc1 (centres undefined),0,0,0,0,0
CN(C)S(=O)(=O)N(CC(=O)N(Cc1ccccc1)Cc1ccccc1)c1ccccc1,0,0,0,0,22498
Cc1cc(Cl)c(S(=O)(=O)Nc2ccc3c(c2)OCO3)cc1OCC(N)=O,0,0,0,0,0
CCc1ccc2oc(C(=O)NCc3ccncc3)c(C)c2c1,0,0,0,0,16440
FC(F)Oc1ccccc1NC(=S)NCc1ccco1,0,0,0,0,23284
COc1ccc(OC)c(S(=O)(=O)NCc2cccnc2)c1,0,0,0,0,0
CCCCOc1ccccc1NC(=O)CSc1nnnn1C(C)(C)C,0,0,0,0,17476
COC(=O)Nc1ccc(S(=O)(=O)Nc2cccc3ccccc23)cc1,0,0,?,0,21995
Nn1c(C2COc3ccccc3O2)n[nH]c1=S (centres undefined),0,0,0,0,0
COc1ccc(NC(=O)N(C)C[C@H]2Oc3ccc(NS(=O)(=O)c4ccc(OC)cc4)cc3C(=O)N([C@H](C)CO)C[C@@H]2C)cc1,0,-,0,0,0
O=S(=O)(c1ccc(S(=O)(=O)N(Cc2ccccc2)Cc2ccco2)cc1)N1CCCC1,0,0,0,0,16963
CC1=C/C(=N\NC(=S)Nc2cccnc2)CC(C)(C)C1,0,0,0,0,0
Cc1cccc(OCc2nnc(SCC(=O)N3CCc4ccccc43)n2C)c1,0,0,0,0,24057
CCOC(=O)C1CCN(CC(O)COc2ccc(C(=O)CC)cc2)CC1 (centres undefined),0,0,0,0,22284
Cc1ccc(NC(=O)CSc2nc3c(c(=O)[nH]2)CCCC3)cc1C,0,0,0,0,0
Cc1csc(SCC(=O)NC(=O)NC(C)(C)C)n1,0,0,0,0,0
CN(C)S(=O)(=O)N(Cc1ccc(Br)cc1)c1ccccc1,0,0,0,0,0
O=S(=O)(/C=C/c1ccccc1)Oc1ccccc1,0,0,0,0,21677
COC(=O)c1ccc(C)c(NC(=O)CCSc2ccc(C)cc2)c1,0,0,0,0,0
CCCC(=O)Nc1c2c(nn1-c1cccc(C)c1C)CS(=O)(=O)C2,0,0,0,0,0
Cc1ccc(OCCCC(=O)NCc2ccco2)cc1,0,0,0,0,20751
COc1ccc(CC(=O)Nc2c3c(nn2-c2cccc(C)c2C)CS(=O)(=O)C3)cc1,0,0,0,0,22126
CCOC(=O)CSc1nnc(NC(=O)c2cccc(S(=O)(=O)N3CCCCCC3)c2)s1,0,0,0,0,24044
COc1ccc(CN2CCN(c3ncccn3)CC2)c(OC)c1,0,0,0,0,22491
SMILES,BoNT-F LC inh,3CLpro inhibitor,BoNT A protease,Anthrax LF inh2,Bead autofluor
COC(=O)CN(C#N)c1nc(OC)nc(N(C)C)n1,0,0,0,0,17155
O=C(COC(=O)c1ccc2ccccc2c1)Nc1ncc(C(F)(F)F)cc1Cl,0,0,0,0,0
Cn1c(=O)n(C)c2cc3[nH]cnc3cc21,0,0,0,0,0
Cn1c(CN2CCCCC2)nc2cc(NC(=O)c3ccccc3Cl)ccc21,0,0,0,0,20760
CCN1C(=O)[C@H]2[C@@H](c3ccc(SC4CCCCC4)c(OC)c3)N3CCCC[C@@]3(C(=O)OC)[C@H]2C1=O,0,-,0,0,0
COc1ccc(N2CCN(C(=O)COC(=O)/C=C/c3ccc(OC(F)F)cc3)CC2)cc1,?,-,0,0,?
CCOc1ccc(-c2cn[nH]c2N)cc1,0,0,0,0,23738
Cc1ccccc1Oc1ncccc1C(=O)/C(C#N)=C/N(C)C,0,0,0,0,23141
O=C(CSc1nnnn1-c1ccc(Cl)cc1)N1CCc2ccccc2C1,0,0,0,0,21981
C=CCNC(=O)CSc1nnc(-c2cccs2)o1,0,0,0,0,0
COc1cc(C(C(=O)NC2CCCCC2)N(Cc2cccs2)C(=O)Cc2c[nH]c3ccccc23)cc(OC)c1OC (centres undefined),0,0,0,0,23578
CN(C(=O)CSc1nc2c(c(=O)[nH]1)CCCC2)C1CCCCC1,0,0,?,0,20234
Cc1ccc(S(=O)(=O)c2nc(S(=O)(=O)CCO)sc2N2CCOCC2)cc1,0,0,0,0,0
